Assay [1] is described as follows: growth inhibition of DIPG glioma cells, dose response, cell-based, SU-DIPG-XVII, MIPE5.0, CellTiter-Glo, qHTS (AID 1347060; cut-off not given, nearly all actives have AC50 up to about 26 µM;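 on AC50: cells exposed to compound for 48 hours before viability readout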). As to conditions: SU-DIPG-XVII viability, CellTiter-Glo ATP luminescence. (In ATP-based viability assays light output follows the ATP content of the culture.)
The nature of assay [2]: growth inhibition of DIPG glioma cells, dose response, cell-based, SU-DIPG-XIII, MIPE4.0, CellTiter-Glo, qHTS (AID 1347061; cut-off not given, nearly all actives have AC50 up to about 37 µM;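 further: cells exposed to compound for 48 hours before readout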). To be noted: SU-DIPG-XIII viability, CellTiter-Glo ATP luminescence.
A short description of assay [3]: growth inhibition of DIPG glioma cells, dose response, cell-based, JHH-DIPG-1, MIPE4.0, CellTiter-Glo, qHTS (AID 1347062; cut-off not given, nearly all actives have AC50 up to about 27 µM;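 on AC50: cells exposed to compound for two days before readout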). To be noted: JHH-DIPG-1 viability, CellTiter-Glo ATP luminescence.
Assay [4] is described as follows: growth inhibition of DIPG glioma cells, dose response, cell-based, SU-DIPG-IV, MIPE4.0, CellTiter-Glo, qHTS (AID 1347063; cut-off not given, nearly all actives have AC50 up to about 30 µM;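 further: compound exposure lasted 48 hours before the viability readout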). To be noted: SU-DIPG-IV viability, CellTiter-Glo ATP luminescence.
Assay [5] is described as follows: viability loss in pontine glioma line – cell-based, SU-DIPG-XXV, MIPE5.0, CellTiter-Glo, qHTS, dose response (AID 1347065; cut-off not given, nearly all actives have AC50 up to about 26 µM;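 further: cells exposed to compound for 48 hours before ATP readout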). As to conditions: CellTiter-Glo ATP luminescence.
Assay [6] is described as follows: SU-DIPG-VI glioma cell viability, MIPE4.0 library, CellTiter-Glo luminescence, qHTS (AID 1347066; cut-off not given, nearly all actives have AC50 up to about 30 µM;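 further: cells exposed to compound for 48 hours before readout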). To be noted: CellTiter-Glo ATP luminescence.
Assay [7] is described as follows: JHH-DIPG-1 glioma cell viability, MIPE5.0 library, CellTiter-Glo luminescence, qHTS (AID 1347067; cut-off not given, nearly all actives have AC50 up to about 26 µM;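 further: cells exposed to compound for 48 hours before readout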). As to conditions: JHH-DIPG-1 glioma viability, CellTiter-Glo ATP luminescence.
Assay [8] is described as follows: SU-DIPG-XXV glioma cell viability, MIPE5.0 library, qHTS (AID 1347068; cut-off not given, nearly all actives have IC50 up to about 30 µM;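 on IC50: cells exposed to compound for 48 hours before viability readout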). On the technique in general: Quantitative high-throughput screening tests each substance at several concentrations.
Assay [9] in a line: modifiers of HSF1 nuclear foci, imaging, Selleck Cancer Library (AID 1347162; in the data active means plate-normalised HSF1 focus index below about 0.46). To be noted: human cells, at 10 µM; SSMD: measured here: HSF1 foci SSMD mean; cell count: measured here: cell number; plate-normalised HSF1 focus index: stronger effect = lower value.
Assay [10] can be described thus: ovarian cancer cell viability with rucaparib, profiling panel, oncology-focused library, rucaparib conditional (AID 1508598). To be noted: patient-derived ovarian cancer cells, CellTiter-Glo viability, 144 h, stronger effect = lower value.

Results filed as inconclusive are left out. Calls of active or inactive are those of the source.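 How the source made its calls, unless noted: active means normalized viability below 100% at a tested concentration; inactive means the rest.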

With `CNC1CCC(N(Cc2cccc(-c3ccncc3)c2)C(=O)c2sc3c(F)ccc(F)c3c2Cl)CC1` (stereo unspecified), the concentration at half-maximal activity (AC50) is 23.5 µM (active) in assay [1]; 14.8 µM (active) in assay [2]; 26.4 µM (active) in assay [3]; 23.5 µM (active) in assay [4]; 18.6 µM (active) in assay [5]; 23.5 µM (active) in [6]. Further, in assay [7], the concentration at half-maximal activity (AC50) was 26.3 µM (active).
`Cc1nc2cnc3ccc(C#Cc4cccnc4)cc3c2n1-c1ccc(C(C)(C)C#N)cc1`: the AC50 in assay [1] was 0.468 µM (active); in assay [2], 0.59 µM (active); in [3], 0.166 µM (active); in assay [4], 0.0296 µM (active); in [5], 0.209 µM (active); in [6], 1.18 µM (active). In addition, the half-maximal activity concentration (AC50) in assay [7] is 1.66 µM (active). For the same compound, in [8], the IC50 was 2.63 µM (active).
Take `CC(C)(F)C[C@H](N[C@@H](c1ccc(-c2ccc(S(C)(=O)=O)cc2)cc1)C(F)(F)F)C(=O)NC1(C#N)CC1`: the compound was classed as inactive in [1], in assay [2], in assay [3], in assay [4], in assay [5] and in assay [6]. For the same compound, the compound was called inactive in assay [7] and in assay [8].
For the compound `CN(C)C/C=C/C(=O)Nc1cc2c(Nc3ccc(F)c(Cl)c3)ncnc2cc1O[C@H]1CCOC1`, the half-maximal activity concentration (AC50) in assay [1] was 13.2 µM (active); in [2] it was 23.5 µM (active); in assay [3], 16.6 µM (active); in assay [4], 16.6 µM (active); in assay [5], 8.33 µM (active); in [6], 29.6 µM (active). Besides, in [7], the AC50 is 9.34 µM (active). In addition, the IC50 in assay [8] was 4.17 µM (active). The same compound yielded an SSMD in assay [9] of -10.2. Besides, the cell count in [9] turned out to be 6000. The plate-normalised HSF1 focus index in assay [9] was 0.64 (inactive). The viability in assay [10] (at 0.000305 µM, OCI-C5x cells, with rucaparib 10 µM, 100% = cells with rucaparib alone) is 118% (inactive); in assay [10] (at 0.000305 µM, OCI-C5x cells, without rucaparib) it was 114% (inactive); in assay [10] (at 0.000305 µM, OCI-P5x cells, with rucaparib 20 µM, 100% = cells with rucaparib alone) it was 123% (inactive); in assay [10] (at 0.000305 µM, OCI-P5x cells, without rucaparib) it was 107% (inactive); in [10] (at 0.00122 µM, OCI-C5x cells, with rucaparib 10 µM, 100% = cells with rucaparib alone) it was 116% (inactive); in assay [10] (at 0.00122 µM, OCI-C5x cells, without rucaparib) it was 100% (active). Also, the viability in assay [10] (at 0.00122 µM, OCI-P5x cells, with rucaparib 20 µM, 100% = cells with rucaparib alone) is 97.9% (active); in assay [10] (at 0.00122 µM, OCI-P5x cells, without rucaparib), 99.7% (active); in assay [10] (at 0.00488 µM, OCI-C5x cells, with rucaparib 10 µM, 100% = cells with rucaparib alone), 107% (inactive); in [10] (at 0.00488 µM, OCI-C5x cells, without rucaparib), 80.6% (active); in [10] (at 0.00488 µM, OCI-P5x cells, with rucaparib 20 µM, 100% = cells with rucaparib alone) it was 117% (inactive); in [10] (at 0.00488 µM, OCI-P5x cells, without rucaparib) it was 99.9% (active). Also, the viability in [10] (at 0.0195 µM, OCI-C5x cells, with rucaparib 10 µM, 100% = cells with rucaparib alone) was 70.1% (active); in assay [10] (at 0.0195 µM, OCI-C5x cells, without rucaparib), 66.7% (active); in assay [10] (at 0.0195 µM, OCI-P5x cells, with rucaparib 20 µM, 100% = cells with rucaparib alone) it was 102% (inactive); in assay [10] (at 0.0195 µM, OCI-P5x cells, without rucaparib), 96.3% (active); in assay [10] (at 0.0781 µM, OCI-C5x cells, with rucaparib 10 µM, 100% = cells with rucaparib alone), 67.5% (active); in assay [10] (at 0.0781 µM, OCI-C5x cells, without rucaparib) it was 69.5% (active). In addition, the viability was 122% (inactive) in assay [10] (at 0.0781 µM, OCI-P5x cells, with rucaparib 20 µM, 100% = cells with rucaparib alone); 94.8% (active) in assay [10] (at 0.0781 µM, OCI-P5x cells, without rucaparib); 62.7% (active) in assay [10] (at 0.313 µM, OCI-C5x cells, with rucaparib 10 µM, 100% = cells with rucaparib alone); 63.1% (active) in assay [10] (at 0.313 µM, OCI-C5x cells, without rucaparib); 120% (inactive) in assay [10] (at 0.313 µM, OCI-P5x cells, with rucaparib 20 µM, 100% = cells with rucaparib alone); 94.2% (active) in [10] (at 0.313 µM, OCI-P5x cells, without rucaparib). In addition, the viability in assay [10] (at 1.25 µM, OCI-C5x cells, with rucaparib 10 µM, 100% = cells with rucaparib alone) was 6.05% (active); in assay [10] (at 1.25 µM, OCI-C5x cells, without rucaparib), 46% (active); in assay [10] (at 1.25 µM, OCI-P5x cells, with rucaparib 20 µM, 100% = cells with rucaparib alone), 8.68% (active); in [10] (at 1.25 µM, OCI-P5x cells, without rucaparib), 66.6% (active); in assay [10] (at 5 µM, OCI-C5x cells, with rucaparib 10 µM, 100% = cells with rucaparib alone) it was 3.87% (active); in assay [10] (at 5 µM, OCI-C5x cells, without rucaparib), 22.5% (active). Also, the viability in assay [10] (at 5 µM, OCI-P5x cells, with rucaparib 20 µM, 100% = cells with rucaparib alone) is 0.219% (active); in assay [10] (at 5 µM, OCI-P5x cells, without rucaparib), 6.79% (active).

One may read the AC50 as the midpoint of the concentration-response curve, whichever way the signal moves. The term IC50 denotes the midpoint of a concentration-inhibition curve. In general, viability refers to a read-out of living cells in per cent, often relative to untreated cells.

These data come from PubChem BioAssay.
